# Test results from article PMC7862700, “An all-to-all approach to the identification of sequence-specific readers for epigenetic DNA modifications on cytosine”.
# What was measured:
# Test in all cases: DAPPL (digital affinity profiling via proximity ligation, sequencing); 10 mM Tris-HCl pH 7.5, 50 mM NaCl, 1 mM DTT, 4% glycerol, room temperature, 30 min; GST-TFs on glutathione beads, 16-mer random dsDNA library, 0.1% formaldehyde crosslink after washing; high values mean tight binding
# [1] = molecular target: T1, FLI1 (Homo sapiens, UniProt Q01543 1-452); conditions: protein: recombinant; tags: N-terminal GST; dsDNA, one strand shown
# T1 sequence: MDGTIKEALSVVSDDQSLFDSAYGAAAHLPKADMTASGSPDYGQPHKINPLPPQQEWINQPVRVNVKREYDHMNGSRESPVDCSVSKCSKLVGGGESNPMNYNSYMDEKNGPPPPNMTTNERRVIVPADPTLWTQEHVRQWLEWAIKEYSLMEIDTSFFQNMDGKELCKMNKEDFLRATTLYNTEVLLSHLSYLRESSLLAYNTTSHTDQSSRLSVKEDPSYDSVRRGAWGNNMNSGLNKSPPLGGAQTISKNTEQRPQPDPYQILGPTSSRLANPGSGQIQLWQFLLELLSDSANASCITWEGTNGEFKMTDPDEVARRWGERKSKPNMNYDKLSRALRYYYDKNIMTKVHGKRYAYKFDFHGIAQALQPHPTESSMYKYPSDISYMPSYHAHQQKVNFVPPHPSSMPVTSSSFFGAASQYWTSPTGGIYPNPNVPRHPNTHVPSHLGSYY
# How it was run: (§1)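 Human transcription factors were made in yeast as GST fusions, captured on glutathione beads and barcoded with DNA. With a tag-only sample included, the pool was incubated with 200 nmole of a random double-stranded 16-mer DNA library in Tris/NaCl/DTT/glycerol buffer at room temperature for 30 min, then crosslinked with 0.1% formaldehyde after washing, ligated by proximity, amplified and sequenced. For binding signal, each hexamer's read frequency for a factor is divided by its frequency for the tag-only sample.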
# [2] = molecular target: T2, ELK1 (Homo sapiens, UniProt P19419 1-428); conditions: protein: recombinant; tags: N-terminal GST; dsDNA, one strand shown
# T2 sequence: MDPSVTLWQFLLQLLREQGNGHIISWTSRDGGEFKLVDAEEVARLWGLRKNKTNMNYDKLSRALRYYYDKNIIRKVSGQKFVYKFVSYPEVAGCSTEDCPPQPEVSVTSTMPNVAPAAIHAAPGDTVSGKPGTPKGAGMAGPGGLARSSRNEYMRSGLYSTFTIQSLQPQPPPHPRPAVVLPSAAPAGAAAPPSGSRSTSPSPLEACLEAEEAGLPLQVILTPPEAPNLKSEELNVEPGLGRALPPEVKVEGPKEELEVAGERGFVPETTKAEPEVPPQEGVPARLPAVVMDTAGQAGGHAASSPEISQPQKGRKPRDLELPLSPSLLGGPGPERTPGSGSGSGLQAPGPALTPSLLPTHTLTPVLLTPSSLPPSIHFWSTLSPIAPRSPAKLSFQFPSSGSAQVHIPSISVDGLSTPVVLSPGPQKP
# How it was run: as §1
# [3] = molecular target: T3, GABPA (Homo sapiens, UniProt Q06546 1-454); conditions: protein: recombinant; tags: N-terminal GST; dsDNA, one strand shown
# T3 sequence: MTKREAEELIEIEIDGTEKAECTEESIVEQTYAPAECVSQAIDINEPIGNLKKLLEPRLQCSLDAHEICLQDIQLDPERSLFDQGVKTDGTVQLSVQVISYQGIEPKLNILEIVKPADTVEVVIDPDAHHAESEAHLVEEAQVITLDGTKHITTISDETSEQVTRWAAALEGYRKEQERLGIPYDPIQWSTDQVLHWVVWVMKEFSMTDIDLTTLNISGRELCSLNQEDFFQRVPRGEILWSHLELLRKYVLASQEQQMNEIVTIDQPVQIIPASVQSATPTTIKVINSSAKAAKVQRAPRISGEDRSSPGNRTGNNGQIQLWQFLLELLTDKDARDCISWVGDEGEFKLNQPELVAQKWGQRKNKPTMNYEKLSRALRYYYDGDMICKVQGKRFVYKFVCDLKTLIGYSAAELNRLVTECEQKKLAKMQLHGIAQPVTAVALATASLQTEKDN
# How it was run: as §1
# [4] = molecular target: T4, ERG (Homo sapiens, UniProt P11308 1-479); conditions: protein: recombinant; tags: N-terminal GST; dsDNA, one strand shown
# T4 sequence: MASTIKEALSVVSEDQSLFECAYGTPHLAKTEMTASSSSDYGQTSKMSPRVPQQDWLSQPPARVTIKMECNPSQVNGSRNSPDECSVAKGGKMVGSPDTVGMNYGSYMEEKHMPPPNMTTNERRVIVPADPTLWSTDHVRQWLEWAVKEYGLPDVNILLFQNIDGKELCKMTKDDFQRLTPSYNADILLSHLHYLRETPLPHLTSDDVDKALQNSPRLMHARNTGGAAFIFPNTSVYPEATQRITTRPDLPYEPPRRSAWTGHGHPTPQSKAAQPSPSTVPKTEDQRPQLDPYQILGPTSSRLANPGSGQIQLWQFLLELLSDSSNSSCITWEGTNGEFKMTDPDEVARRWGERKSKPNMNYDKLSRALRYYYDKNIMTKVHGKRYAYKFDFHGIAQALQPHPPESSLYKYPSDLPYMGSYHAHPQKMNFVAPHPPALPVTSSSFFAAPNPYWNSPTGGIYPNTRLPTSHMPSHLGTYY
# How it was run: as §1
# [5] = molecular target: ELF1 (Homo sapiens, UniProt P32519 1-619); conditions: protein: recombinant; tags: N-terminal GST; dsDNA, one strand shown
# How it was run: as §1
# [6] = molecular target: T5, EHF (Homo sapiens, UniProt Q9NZC4 1-300); conditions: protein: recombinant; tags: N-terminal GST; dsDNA, one strand shown
# T5 sequence: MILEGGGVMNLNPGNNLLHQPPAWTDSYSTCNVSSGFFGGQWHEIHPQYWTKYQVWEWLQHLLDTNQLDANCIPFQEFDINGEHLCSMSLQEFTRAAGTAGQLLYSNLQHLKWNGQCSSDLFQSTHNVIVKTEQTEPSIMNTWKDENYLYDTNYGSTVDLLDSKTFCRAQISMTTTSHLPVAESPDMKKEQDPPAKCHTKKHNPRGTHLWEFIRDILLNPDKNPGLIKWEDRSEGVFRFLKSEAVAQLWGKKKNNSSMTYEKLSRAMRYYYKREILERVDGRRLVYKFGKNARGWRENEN
# How it was run: as §1
# [7] = molecular target: SPI1 (Homo sapiens, UniProt P17947 1-270); conditions: protein: recombinant; tags: N-terminal GST; dsDNA, one strand shown
# How it was run: as §1
# [8] = molecular target: SPIB (Homo sapiens, UniProt Q01892 1-262); conditions: protein: recombinant; tags: N-terminal GST; dsDNA, one strand shown
# How it was run: as §1
# [9] = molecular target: T6, ELK3 (Homo sapiens, UniProt P41970 1-407); conditions: protein: recombinant; tags: N-terminal GST; dsDNA, one strand shown
# T6 sequence: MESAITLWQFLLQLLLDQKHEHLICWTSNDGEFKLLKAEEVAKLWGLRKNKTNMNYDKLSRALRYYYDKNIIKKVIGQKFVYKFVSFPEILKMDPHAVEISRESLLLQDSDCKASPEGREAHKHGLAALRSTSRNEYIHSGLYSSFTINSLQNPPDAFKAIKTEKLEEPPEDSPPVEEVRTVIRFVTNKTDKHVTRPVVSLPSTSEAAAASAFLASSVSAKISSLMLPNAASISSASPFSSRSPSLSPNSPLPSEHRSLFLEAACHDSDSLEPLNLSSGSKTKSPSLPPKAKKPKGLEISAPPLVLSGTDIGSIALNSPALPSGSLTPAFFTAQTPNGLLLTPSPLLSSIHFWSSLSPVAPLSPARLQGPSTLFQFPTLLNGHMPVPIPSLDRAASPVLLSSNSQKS
# How it was run: as §1
# [10] = molecular target: T7, FEV (Homo sapiens, UniProt Q99581 1-238); conditions: protein: recombinant; tags: N-terminal GST; dsDNA, one strand shown
# T7 sequence: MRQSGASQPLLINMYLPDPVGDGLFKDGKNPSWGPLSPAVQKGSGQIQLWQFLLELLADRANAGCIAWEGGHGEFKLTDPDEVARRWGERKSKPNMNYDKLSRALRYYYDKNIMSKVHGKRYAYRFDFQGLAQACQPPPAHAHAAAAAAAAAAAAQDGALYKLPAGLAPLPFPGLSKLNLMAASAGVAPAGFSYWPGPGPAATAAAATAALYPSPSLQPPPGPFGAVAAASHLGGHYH
# How it was run: as §1
# [11] = molecular target: ETV5 (Homo sapiens, UniProt P41161 1-510); conditions: protein: recombinant; tags: N-terminal GST; dsDNA, one strand shown
# How it was run: as §1
# [12] = molecular target: HSF1 (Homo sapiens, UniProt Q00613 1-529); conditions: protein: recombinant; tags: N-terminal GST; chain copies: 3; dsDNA, one strand shown
# How it was run: as §1
# [13] = molecular target: T8, SPIC (Homo sapiens, UniProt Q8N5J4 1-248); conditions: protein: recombinant; tags: N-terminal GST; dsDNA, one strand shown
# T8 sequence: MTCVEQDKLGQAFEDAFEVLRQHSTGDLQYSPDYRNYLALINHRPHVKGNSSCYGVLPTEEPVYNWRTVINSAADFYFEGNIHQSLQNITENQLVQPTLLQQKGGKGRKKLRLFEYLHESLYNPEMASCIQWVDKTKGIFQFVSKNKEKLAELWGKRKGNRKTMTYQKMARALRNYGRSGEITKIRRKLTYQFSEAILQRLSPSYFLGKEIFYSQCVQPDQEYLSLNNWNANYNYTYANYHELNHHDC
# How it was run: as §1
# [14] = molecular target: ELF4 (Homo sapiens, UniProt Q99607 1-663); conditions: protein: recombinant; tags: N-terminal GST; dsDNA, one strand shown
# How it was run: as §1
# [15] = molecular target: T9, ELK4 (Homo sapiens, UniProt P28324-2 1-405); conditions: protein: recombinant; tags: N-terminal GST; dsDNA, one strand shown
# T9 sequence: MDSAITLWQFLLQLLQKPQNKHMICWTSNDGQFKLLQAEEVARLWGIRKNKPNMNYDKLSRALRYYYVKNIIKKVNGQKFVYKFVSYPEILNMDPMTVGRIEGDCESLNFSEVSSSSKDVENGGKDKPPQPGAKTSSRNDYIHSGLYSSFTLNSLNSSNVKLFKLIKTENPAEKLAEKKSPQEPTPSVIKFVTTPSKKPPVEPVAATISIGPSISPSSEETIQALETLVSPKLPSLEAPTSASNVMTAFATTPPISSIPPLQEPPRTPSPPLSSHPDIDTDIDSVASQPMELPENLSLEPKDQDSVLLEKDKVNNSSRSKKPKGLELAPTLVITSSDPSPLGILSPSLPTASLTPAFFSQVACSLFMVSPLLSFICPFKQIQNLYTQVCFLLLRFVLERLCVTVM
# How it was run: as §1
# [16] = molecular target: T10, ETV2 (Homo sapiens, UniProt O00321 1-342); conditions: protein: recombinant; tags: N-terminal GST; dsDNA, one strand shown
# T10 sequence: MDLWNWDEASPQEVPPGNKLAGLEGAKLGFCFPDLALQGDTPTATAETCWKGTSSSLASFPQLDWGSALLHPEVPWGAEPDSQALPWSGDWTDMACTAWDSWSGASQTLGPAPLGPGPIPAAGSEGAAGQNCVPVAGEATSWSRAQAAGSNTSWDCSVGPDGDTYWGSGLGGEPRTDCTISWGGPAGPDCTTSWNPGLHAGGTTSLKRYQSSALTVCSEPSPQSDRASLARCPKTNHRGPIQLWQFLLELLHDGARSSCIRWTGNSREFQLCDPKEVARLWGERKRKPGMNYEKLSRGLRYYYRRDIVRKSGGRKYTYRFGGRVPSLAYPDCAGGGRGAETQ
# How it was run: as §1
# [17] = molecular target: T11, ELF3 (Homo sapiens, UniProt P78545 1-371); conditions: protein: recombinant; tags: N-terminal GST; dsDNA, one strand shown
# T11 sequence: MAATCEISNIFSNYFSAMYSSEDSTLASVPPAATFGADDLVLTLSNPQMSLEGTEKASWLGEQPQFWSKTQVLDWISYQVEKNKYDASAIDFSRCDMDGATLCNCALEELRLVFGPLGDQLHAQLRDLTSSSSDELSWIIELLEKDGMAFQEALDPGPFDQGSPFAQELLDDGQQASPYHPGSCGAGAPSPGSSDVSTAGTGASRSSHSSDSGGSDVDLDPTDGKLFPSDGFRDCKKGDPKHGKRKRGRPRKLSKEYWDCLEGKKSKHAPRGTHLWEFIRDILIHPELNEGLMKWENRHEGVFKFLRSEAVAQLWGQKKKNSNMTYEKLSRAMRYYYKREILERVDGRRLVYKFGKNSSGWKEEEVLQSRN
# How it was run: as §1
# [18] = molecular target: CRX (Homo sapiens, UniProt O43186 1-299); conditions: protein: recombinant; tags: N-terminal GST; dsDNA, one strand shown
# How it was run: as §1
# [19] = molecular target: ETV1 (Homo sapiens, UniProt P50549 1-477); conditions: protein: recombinant; tags: N-terminal GST; dsDNA, one strand shown
# How it was run: as §1
# Sequence of ELF4 (Q99607 whole entry): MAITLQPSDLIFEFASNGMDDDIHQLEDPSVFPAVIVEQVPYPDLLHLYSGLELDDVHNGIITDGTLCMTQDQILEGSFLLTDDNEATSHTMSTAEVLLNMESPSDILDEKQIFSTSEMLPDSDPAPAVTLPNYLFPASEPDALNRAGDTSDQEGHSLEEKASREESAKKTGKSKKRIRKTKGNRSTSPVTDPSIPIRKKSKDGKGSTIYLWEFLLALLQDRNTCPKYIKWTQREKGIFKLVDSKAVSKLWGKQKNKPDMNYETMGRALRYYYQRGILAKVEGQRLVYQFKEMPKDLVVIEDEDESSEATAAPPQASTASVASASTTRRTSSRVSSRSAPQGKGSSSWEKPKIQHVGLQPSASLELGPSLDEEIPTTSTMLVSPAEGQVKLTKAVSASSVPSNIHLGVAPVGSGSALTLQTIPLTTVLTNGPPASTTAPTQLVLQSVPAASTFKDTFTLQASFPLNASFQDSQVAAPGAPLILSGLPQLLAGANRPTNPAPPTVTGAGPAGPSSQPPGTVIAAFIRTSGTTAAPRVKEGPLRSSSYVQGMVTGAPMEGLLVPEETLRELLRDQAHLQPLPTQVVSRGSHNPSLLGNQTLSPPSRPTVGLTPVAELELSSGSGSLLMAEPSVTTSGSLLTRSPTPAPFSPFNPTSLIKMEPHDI
# Sequence of ELF1 (P32519 whole entry): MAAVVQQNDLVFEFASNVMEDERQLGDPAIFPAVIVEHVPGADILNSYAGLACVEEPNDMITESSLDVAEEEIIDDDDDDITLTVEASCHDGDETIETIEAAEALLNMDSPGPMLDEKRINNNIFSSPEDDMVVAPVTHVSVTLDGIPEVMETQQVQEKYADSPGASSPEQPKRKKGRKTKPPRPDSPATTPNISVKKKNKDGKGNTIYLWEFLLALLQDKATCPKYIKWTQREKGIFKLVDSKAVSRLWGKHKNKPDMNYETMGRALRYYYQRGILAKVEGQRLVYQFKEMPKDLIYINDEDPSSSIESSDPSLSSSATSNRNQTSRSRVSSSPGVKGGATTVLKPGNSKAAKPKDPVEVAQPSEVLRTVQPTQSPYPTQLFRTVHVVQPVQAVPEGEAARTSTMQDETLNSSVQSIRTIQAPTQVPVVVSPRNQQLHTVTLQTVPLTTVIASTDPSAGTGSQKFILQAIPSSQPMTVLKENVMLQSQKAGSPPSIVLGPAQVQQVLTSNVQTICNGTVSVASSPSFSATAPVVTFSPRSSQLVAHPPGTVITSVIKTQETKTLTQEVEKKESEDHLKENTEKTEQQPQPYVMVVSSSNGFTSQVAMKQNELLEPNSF
# Sequence of ETV5 (P41161 whole entry): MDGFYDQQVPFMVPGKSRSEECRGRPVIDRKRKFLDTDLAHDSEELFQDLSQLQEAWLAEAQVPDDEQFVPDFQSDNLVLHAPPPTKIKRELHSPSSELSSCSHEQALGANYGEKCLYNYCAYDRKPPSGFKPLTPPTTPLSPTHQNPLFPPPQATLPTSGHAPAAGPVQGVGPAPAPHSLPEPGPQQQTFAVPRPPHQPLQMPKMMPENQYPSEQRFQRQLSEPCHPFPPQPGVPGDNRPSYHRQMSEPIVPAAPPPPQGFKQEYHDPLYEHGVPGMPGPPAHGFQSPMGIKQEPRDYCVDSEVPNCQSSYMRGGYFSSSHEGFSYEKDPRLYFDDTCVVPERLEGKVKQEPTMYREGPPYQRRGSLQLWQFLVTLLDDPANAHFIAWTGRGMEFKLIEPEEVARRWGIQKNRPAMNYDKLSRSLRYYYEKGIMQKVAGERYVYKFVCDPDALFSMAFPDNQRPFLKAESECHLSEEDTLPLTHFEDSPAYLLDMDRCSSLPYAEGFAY
# Sequence of HSF1 (Q00613 whole entry): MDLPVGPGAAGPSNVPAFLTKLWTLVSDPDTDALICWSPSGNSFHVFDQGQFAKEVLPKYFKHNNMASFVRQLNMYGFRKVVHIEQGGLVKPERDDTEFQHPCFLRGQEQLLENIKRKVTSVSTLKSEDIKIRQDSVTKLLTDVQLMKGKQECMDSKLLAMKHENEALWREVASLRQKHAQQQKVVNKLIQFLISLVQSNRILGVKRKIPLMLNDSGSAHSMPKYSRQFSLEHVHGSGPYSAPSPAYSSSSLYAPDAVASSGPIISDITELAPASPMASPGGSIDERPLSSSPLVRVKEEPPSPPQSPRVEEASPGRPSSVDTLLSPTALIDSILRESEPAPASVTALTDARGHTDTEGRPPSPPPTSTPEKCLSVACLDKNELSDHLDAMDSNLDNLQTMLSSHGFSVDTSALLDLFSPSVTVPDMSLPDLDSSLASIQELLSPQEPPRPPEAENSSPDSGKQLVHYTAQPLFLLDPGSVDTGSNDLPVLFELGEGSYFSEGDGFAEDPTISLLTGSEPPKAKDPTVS
# Sequence of ETV1 (P50549 whole entry): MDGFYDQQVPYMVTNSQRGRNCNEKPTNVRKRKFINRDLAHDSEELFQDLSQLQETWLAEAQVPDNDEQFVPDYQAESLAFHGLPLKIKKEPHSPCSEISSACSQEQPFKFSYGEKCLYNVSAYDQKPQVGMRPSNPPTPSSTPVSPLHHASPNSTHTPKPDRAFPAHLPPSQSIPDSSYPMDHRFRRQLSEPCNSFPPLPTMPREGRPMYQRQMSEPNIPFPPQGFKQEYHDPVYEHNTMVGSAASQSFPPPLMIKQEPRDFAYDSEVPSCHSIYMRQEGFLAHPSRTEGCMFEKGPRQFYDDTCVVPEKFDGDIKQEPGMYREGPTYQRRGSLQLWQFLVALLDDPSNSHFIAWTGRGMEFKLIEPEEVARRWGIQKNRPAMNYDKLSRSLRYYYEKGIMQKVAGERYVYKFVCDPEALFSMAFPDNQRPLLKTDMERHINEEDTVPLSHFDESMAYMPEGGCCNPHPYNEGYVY
# Sequence of SPIB (Q01892 whole entry): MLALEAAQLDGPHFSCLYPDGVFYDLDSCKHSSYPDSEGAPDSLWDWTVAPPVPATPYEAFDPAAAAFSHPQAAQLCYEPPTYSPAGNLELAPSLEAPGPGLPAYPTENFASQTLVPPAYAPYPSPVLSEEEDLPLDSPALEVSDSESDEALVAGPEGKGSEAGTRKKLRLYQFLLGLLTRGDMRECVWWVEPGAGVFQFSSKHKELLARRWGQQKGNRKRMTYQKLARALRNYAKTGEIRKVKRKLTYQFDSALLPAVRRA
# Sequence of CRX (O43186 whole entry): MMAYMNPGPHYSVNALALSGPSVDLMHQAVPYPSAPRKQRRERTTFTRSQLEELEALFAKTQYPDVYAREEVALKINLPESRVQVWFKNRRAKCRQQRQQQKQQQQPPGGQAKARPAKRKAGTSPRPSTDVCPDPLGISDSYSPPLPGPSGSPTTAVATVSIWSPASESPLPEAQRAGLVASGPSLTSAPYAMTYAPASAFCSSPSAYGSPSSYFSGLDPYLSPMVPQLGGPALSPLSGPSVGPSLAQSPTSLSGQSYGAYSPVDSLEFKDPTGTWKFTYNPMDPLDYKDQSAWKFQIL
sequence,measurement,setting,value
AATACC,binding signal,[1],"1.25 fold enrichment (6-mer frequency, TF over GST control)"
same,binding signal,[2],"1.09 fold enrichment (6-mer frequency, TF over GST control)"
same,binding signal,[3],"1.09 fold enrichment (6-mer frequency, TF over GST control)"
same,binding signal,[4],"1.21 fold enrichment (6-mer frequency, TF over GST control)"
same,binding signal,[5],"1.19 fold enrichment (6-mer frequency, TF over GST control)"
same,binding signal,[6],"1.19 fold enrichment (6-mer frequency, TF over GST control)"
same,binding signal,[7],"1.14 fold enrichment (6-mer frequency, TF over GST control)"
same,binding signal,[8],"1.16 fold enrichment (6-mer frequency, TF over GST control)"
same,binding signal,[9],"1.25 fold enrichment (6-mer frequency, TF over GST control)"
same,binding signal,[10],"1.23 fold enrichment (6-mer frequency, TF over GST control)"
same,binding signal,[11],"1.13 fold enrichment (6-mer frequency, TF over GST control)"
same,binding signal,[12],"1.19 fold enrichment (6-mer frequency, TF over GST control)"
same,binding signal,[13],"1.15 fold enrichment (6-mer frequency, TF over GST control)"
same,binding signal,[14],"1.1 fold enrichment (6-mer frequency, TF over GST control)"
same,binding signal,[15],"1.11 fold enrichment (6-mer frequency, TF over GST control)"
same,binding signal,[16],"1.17 fold enrichment (6-mer frequency, TF over GST control)"
same,binding signal,[17],"1.12 fold enrichment (6-mer frequency, TF over GST control)"
same,binding signal,[18],"1.44 fold enrichment (6-mer frequency, TF over GST control)"
same,binding signal,[19],"1.22 fold enrichment (6-mer frequency, TF over GST control)"
